Source: the supplement of paper PMC3545927
The other results are listed elsewhere or left out. No count for the full screen is at hand.

Biological target: furin, P09958
Assay: furin cleavage Z-score vs untreated control; higher = more cleavage, active = 3.5 or more, inactive = 1 or less, 8 variable residues between constant flanks
Procedure, shortened: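 Purified furin digested bead-held 8-mer peptide–cDNA fusions at 1:10 enzyme:substrate in 0.01 ml of 50 mM HEPES pH 7.5 with CaCl2 and NaCl for 7.5, 15 or 30 min. The cleavage Z-score compares sequencing counts of released DNA with furin-free reactions on a log scale, with lowess adjustment and median absolute deviation scaling.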

Chain of furin, P09958 (P09958 whole entry): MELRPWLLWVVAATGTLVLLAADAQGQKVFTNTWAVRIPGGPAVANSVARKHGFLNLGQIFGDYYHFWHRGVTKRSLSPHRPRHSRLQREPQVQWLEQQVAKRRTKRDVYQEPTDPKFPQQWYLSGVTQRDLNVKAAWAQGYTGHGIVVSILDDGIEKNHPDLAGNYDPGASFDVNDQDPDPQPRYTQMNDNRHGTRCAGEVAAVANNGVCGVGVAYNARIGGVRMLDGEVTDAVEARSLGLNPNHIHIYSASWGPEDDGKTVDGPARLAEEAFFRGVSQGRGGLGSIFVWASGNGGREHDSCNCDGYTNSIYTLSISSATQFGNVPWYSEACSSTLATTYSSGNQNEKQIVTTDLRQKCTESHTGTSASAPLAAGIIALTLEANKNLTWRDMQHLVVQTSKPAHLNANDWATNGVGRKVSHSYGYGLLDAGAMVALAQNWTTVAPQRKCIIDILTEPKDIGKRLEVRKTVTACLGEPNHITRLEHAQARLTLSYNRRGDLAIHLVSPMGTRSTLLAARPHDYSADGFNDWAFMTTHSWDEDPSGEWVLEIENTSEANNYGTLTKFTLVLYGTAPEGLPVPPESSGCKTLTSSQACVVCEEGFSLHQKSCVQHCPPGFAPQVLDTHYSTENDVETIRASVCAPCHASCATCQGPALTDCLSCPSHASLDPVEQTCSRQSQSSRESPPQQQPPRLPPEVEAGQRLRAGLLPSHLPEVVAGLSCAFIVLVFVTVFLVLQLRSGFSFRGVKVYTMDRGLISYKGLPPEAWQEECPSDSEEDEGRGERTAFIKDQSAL

| Sequence | furin cleavage Z-score (7.5 min) | furin cleavage Z-score (15 min) | furin cleavage Z-score (30 min) |
| --- | --- | --- | --- |
| CAVFCCSMSYAGNASASA [HC2007] | -1.31 (inactive) | -1.48 (inactive) | -0.762 (inactive) |
| CAPTPCSGSWAGNASASA [HC1839] | -0.934 (inactive) | -0.739 (inactive) | -1.08 (inactive) |
| CACRPLTDFDAGNASASA [HC390] | -1.1 (inactive) | 0.259 (inactive) | -1.94 (inactive) |
| CANVPCHRPSAGNASASA [HC2321] | 0.0675 (inactive) | 0.859 (inactive) | 1.03 |
| CALNTGWLAGAGNASASA [HC377] | -0.173 (inactive) | -0.464 (inactive) | 0.636 (inactive) |
| CASTPCSAKLAGNASASA [HC2554] | 0.275 (inactive) | 1.72 | 1.78 |
| CANAASLAGTAGNASASA [HC538] | 0.915 (inactive) | 0.0856 (inactive) | 0.369 (inactive) |
| CAVIVGRVVLAGNASASA [HC1001] | -0.946 (inactive) | -1.25 (inactive) | -0.791 (inactive) |
| CAFPNRDQRDAGNASASA [FS-652] | -0.191 (inactive) | -0.415 (inactive) | -0.133 (inactive) |
| CALRRRCQRDAGNASASA [FS-459] | 9.61 (active) | 9.12 (active) | 7.39 (active) |
| CALRRVLRRDAGNASASA [FS-56] | 4.93 (active) | 4.47 (active) | 5.29 (active) |
| CAKPMRQQRDAGNASASA [FS-343] | 5.15 (active) | 5.86 (active) | 7.03 (active) |
| CALRRRGPGKAGNASASA [FS-2124] | -0.105 (inactive) | -1.37 (inactive) | -1.45 (inactive) |
| CALPVWARPDAGNASASA [HC1303] | -0.876 (inactive) | -0.333 (inactive) | -0.285 (inactive) |
| CATKRRNQRDAGNASASA [FS-509] | 9.77 (active) | 11 (active) | 8.15 (active) |
